# High-throughput results from PubChem BioAssay.
# PLC-gamma1 inh – blocks human PLC-gamma1 enzyme activity. P19174. purified PLC-gamma1, fluorogenic substrate, fluorescence. inhibition, % at 12.2 µM. 0.84% of 370,000 active; in the data active means inhibition above about 9.5%
# NPR2 activator – GC-B (human) receptor activation | HEK293-GC-B cells, CNP EC30, cGMP TR-FRET; 0% at EC30 CNP, 100% saturating CNP | activation, % at 10 µM | 0.11% of 370,000 active | AID 1920062;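 active means activation at 10 µM reaching about 35% in either raw or pattern-adjusted values, limit read from the data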
# GC-A act – GC-A (human) enzyme activation | P16066 | HEK293 GC-A cells, cGMP TR-FRET, EC30 ANP; 0% at EC30 ANP, 100% saturating ANP | activation, % at 10 µM | 0.14% of 370,000 active | AID 1671463; in the data active means activation above about 40%
# PLCb3 inh – PLC-beta3 (human) inhibition, primary screen | Q01970 | Purified PLC-beta3, fluorogenic substrate, fluorescence | inhibition, % at 12.2 µM | 0.18% of 370,000 active | AID 720704; in the data active means inhibition above about 11%;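 further: 0% = median of compound wells on plate and 100% = full blocker control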
# Rce1 inh – inhibitors of yeast Ras-converting enzyme. calls only. yeast membranes, quenched prenylated peptide cleavage fluorescence. Q03530. 0.27% of 290,000 active;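 active means fall in fluorescence gain of 50% or more versus controls, with final raw signal at or below 3038400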;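 further: plate controls were neutral control wells for no effect and wells lacking membranes for full effect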
# PfM18AAP inh-1 – blocks P. falciparum M18 aspartyl aminopeptidase | recombinant PfM18AAP, H-Glu-NHMec fluorogenic cleavage | inhibition, % at 7.35 µM | 1.2% of 290,000 active | AID 1822;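 active means inhibition above the campaign mean inhibition over all tested compounds plus 3 SD, cut at about 28% in these data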;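 further: 0% = plate median of test compound wells and 100% = 2 mM ZnCl2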
# PfM18AAP inh-2 – confirmation of Plasmodium falciparum M18 aspartyl aminopeptidase inhibitors | shares compounds with PfM18AAP inh-1 | recombinant PfM18AAP, H-Glu-NHMec fluorogenic cleavage | AID 2170 | inhibition, % at 7.35 µM | 28% of 2,400 active;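 active means mean inhibition over replicate wells above the hit cutoff set for the earlier primary screen, cut at about 29% in these data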;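 further: 0% = median of test compound wells and 100% = 2 mM ZnCl2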
# CTSL1 counter – counter-screen for PFM18AAP inhibitors: confirmation of human cathepsin L inhibitors. shares compounds with PfM18AAP inh-1. purified cathepsin L1, Z-Leu-Arg-MCA fluorescence. inhibition, % at 5.96 µM. 2,400 tested, under 10 active. AID 2178;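 active means average inhibition across replicates above the hit cutoff set in the earlier primary screen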;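 further: 0% = median of test compound wells and 100% = Z-Phe-Ala-diazomethylketone 1 µM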
# Target sequence (P07711 whole entry, looked up): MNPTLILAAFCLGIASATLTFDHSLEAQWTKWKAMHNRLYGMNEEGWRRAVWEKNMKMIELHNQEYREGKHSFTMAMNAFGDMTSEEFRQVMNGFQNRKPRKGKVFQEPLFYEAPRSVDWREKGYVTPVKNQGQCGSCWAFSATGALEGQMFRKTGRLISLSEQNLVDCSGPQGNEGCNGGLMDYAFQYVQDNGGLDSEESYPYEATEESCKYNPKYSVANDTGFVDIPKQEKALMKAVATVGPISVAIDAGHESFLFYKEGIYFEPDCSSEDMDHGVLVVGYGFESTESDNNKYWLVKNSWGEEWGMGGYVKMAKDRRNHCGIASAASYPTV
# An asterisk follows results filed as active; i = inactive; · = no result given. Sampled rows, rich in hits. Any-hit rate of the full collection: about 2.2%.
SMILES,PLC-gamma1 inh,NPR2 activator,GC-A act,PLCb3 inh,Rce1 inh,PfM18AAP inh-1,PfM18AAP inh-2,CTSL1 counter
O=C(O)c1ccc(N2CCN(c3ccc(Cl)cc3)CC2)c([N+](=O)[O-])c1,4,1,5,0,i,10,·,·
CC(=O)c1c(O)cc(C)n(Nc2nc(C)cc(C)n2)c1=O,1,2,2,4,i,34*,-28,2
COc1cccc(S(=O)(=O)N(C)C[C@@H]2Oc3ncc(Br)cc3C(=O)N([C@H](C)CO)C[C@@H]2C)c1,1,-3,2,0,·,·,·,·
CCn1c(SCC(=O)c2ccc(O)c(O)c2)nnc1-c1ccccc1,1,2,-2,2,i,41*,27,-5
CC1(C)Cc2c(c(N3CCOCC3)nc3sc4c(NN)ncnc4c23)CS1,-14,-3,-26,-16,i,33*,-7,3
O=C(O)c1ccccc1N/N=C/C1=C(N2CCOCC2)C(=C\c2ccccc2)/CC1,-12,0,5,-25,i,5,·,·
CC(=O)Oc1cc2cccc(OC(C)=O)c(=O)c2c(OC(C)=O)c1OC(C)=O,·,·,·,·,i,53*,30*,-11
CC(C)C(=O)N[C@H]1[C@H](O)CCC[C@]12C(=O)N(Cc1ccccc1)c1ccccc12,1,-8,-2,1,·,·,·,·
CCn1c(/C=N/n2cnnc2)nc2ccccc21,-389,-8,0,-402,i,48*,-42,-5
Oc1c(C=C2N=c3ccccc3=N2)sc(=S)n1-c1ccc(F)cc1,-11,4,4,-12,i,38*,-17,2
CC(C)(C)c1ccc(NC(=O)COC(=O)C2CCCC2)cc1,-3,7,0,-9,·,·,·,·
CCn1cc(/C=C(\NC(=O)c2ccc(OC)cc2)C(=O)N2CCN(C)CC2)c2ccccc21,-11,0,0,-19,i,8,·,·
Cc1[nH]nc2c1C(c1ccccc1)N(Cc1ccccc1)C2=O (stereo not drawn),2,0,5,1,·,·,·,·
CCCCn1cnc2c(=S)nc(N)[nH]c21,4,80*,79*,0,i,40*,-10,-5
CCN(CCCNC(=O)CN1C(=O)COc2ccccc21)c1cccc(C)c1,0,-2,-9,3,i,49*,-12,2
COC(=O)C1=C(C(=O)c2ccc(C)cc2)C(c2ccc(OC)c(OC)c2)n2nnnc2N1 (stereo not drawn),3,0,0,-4,i,47*,-32,2
CC(C)(C)OC(=O)NCCc1ccccc1/C=C/S(=O)(=O)NC1CCCC1,2,2,-1,-2,·,·,·,·
C[C@H](NC(=O)c1cc2c(cn1)[nH]c1ccccc12)C(=O)O,-51,8,8,-75,i,51*,27,6
Cc1cc(=O)[nH]c(N/N=C/c2ccc(O)c(O)c2)n1,-6,-1,-5,-11,i,45*,21,8
Cc1ccc2c(c1)N(S(=O)(=O)c1ccc(CN3C(=O)c4cccnc4C3=O)cc1)CCO2,4,-1,1,-4,i,-3,·,·
Cc1ncc(CO)c(/C=N/Nc2ccc(C(F)(F)F)cn2)c1O,-111,-16,-32,-151,i,48*,-26,1
CCCCC(=O)NNC(=S)NC(=O)c1ccc(C)cc1,2,-1,1,-3,i,46*,-28,1
CSc1ccc(C(=S)N2CCN(C)CC2)cc1,1,4,3,4,i,-1,·,·
Cc1cc(C)c(S(=O)(=O)Nc2ccc(O)c(Sc3ncn[nH]3)c2)cc1C,0,0,3,-1,i,52*,22,2
C#CCN1CC(N(C)CCOC(=O)CSc2ccccc2)CS1(=O)=O (stereo not drawn),2,2,2,2,·,·,·,·
SMILES,PLC-gamma1 inh,NPR2 activator,GC-A act,PLCb3 inh,Rce1 inh,PfM18AAP inh-1,PfM18AAP inh-2,CTSL1 counter
NC(=O)CCCn1c(C(=O)c2ccc(Cl)cc2)c2ccc([N+](=O)[O-])cc2[n+]1[O-],-2,-5,-2,-3,i,·,·,·
Cc1ccccc1NC(=O)NNC(=O)c1ccc2ccccc2c1O,-72,1,2,-113,i,34*,4,4
O=C1C(NC(=O)C(F)(F)Br)CCCCN1Cc1cccc(C(F)(F)F)c1 (stereo not drawn),-2,-2,-3,3,·,·,·,·
CC(C)(C)C1CCC(=NNC(=S)Nc2cccnc2)CC1 (stereo not drawn),3,-2,-2,-1,i,15,·,·
Cn1c(-c2cccc3ccccc23)n[nH]c1=S,0,1,4,-1,i,37*,-12,-7
CCc1nnc(NC(=O)CSc2nnc(CSc3nc(C)cc(C)n3)o2)s1,-1,3,0,2,i,36*,-28,1
N#Cc1c(-c2ccc(F)cc2)cc(-c2ccccc2)nc1SCC(=O)NCC(=O)O,-3,0,4,-4,i,51*,6,6
COc1ccc(C(c2c(C)[nH][nH]c2=O)c2c(C)[nH][nH]c2=O)cc1Br,1,9,5,-2,i,36*,15,3
Cc1cc(O)c(-c2cc(O)c(C)cc2O)cc1O,-12,-5,14,-25,i,71*,51*,-2
Cc1ccc(C(=S)N2CCN(Cc3ccccc3)CC2)s1,-3,-1,1,-7,·,35*,14,5
CNC(=O)c1ccccc1NC(=O)c1c(O)c2c([nH]c1=O)CCCC2,-9,1,1,-168,·,2,·,·
CCN1CCc2c(sc(NC(=S)NC(=O)c3ccco3)c2C(N)=O)C1,-78,0,2,-107,i,33*,-14,0
CCN(CC)C(=O)CNc1nnnn1-c1ccccc1,2,-2,0,6,·,·,·,·
N#CCC[C@H]1CC[C@]2(CCCN(Cc3ccccc3)C2)O1,0,-7,-2,0,·,·,·,·
COc1cc(O)c(C(CC(=O)N2CCCC(C)C2)c2ccccc2)c(OC)c1 (stereo not drawn),-2,-22,-24,2,·,·,·,·
Cc1ccc(-n2c(Cc3cccs3)nnc2SCC(=O)Nc2ccc(OCc3ccccc3)cc2)cc1,-1,4,-4,1,·,·,·,·
COC(=O)C1=C(C(=O)c2ccc(C)cc2)C(c2ccc(O)c(OC)c2)n2nnnc2N1 (stereo not drawn),-6,1,3,-11,i,60*,-26,-4
CCCC1CCC2(CCC(=O)N2CCOC)CC1 (stereo not drawn),1,-11,3,0,·,·,·,·
COc1ccccc1Oc1ccc2c(c1)C(=O)N(c1cccc3ncccc13)C2=O,-2,-2,1,-1,i,13,·,·
COC(=O)C(N)Cc1ccc(O)c(O)c1 (stereo not drawn),-8,4,4,-14,·,84*,53*,-1
COc1cc(OC)c(OC)cc1/C=N/n1c(COc2ccccc2)n[nH]c1=S,-6,-8,-2,-12,i,33*,-1,1
